FXN GAA850 act – FXN promoter activators, primary screen, cell-based, luciferase luminescence, HEK293 lucGAA850 | 360,000 tested, 0.56% active | HEK293 lucGAA850 FXN promoter luciferase reporter, 24 h; percent of 10 µM SAHA response | activation, % at 6 µM;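 active = activation above the average of all compounds screened plus 3 SD, cutoff fixed separately per campaign, cut at about 7.5% in these data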;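 note: 0% = DMSO wells and 100% = 10 µM SAHA wells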
Wnt act – Wnt/beta-catenin pathway activators, primary screen, cell-based, plate reader, single point; Wnt/beta-catenin reporter cell assay, activator; activation, % at 9.35 µM; 300,000 tested, 1.2% active; AID 743398, 2014; in the data active = activation above about 30%, passing the limit was not always enough; inconclusive = no clear call, values can overlap the other calls;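 note: 0% = neutral control wells and 100% = positive control wells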
esBAF inh – Bmi1 luciferase reporter increase in mESCs, primary screen, esBAF inhibitor project, mouse ES cells, Bmi1 luciferase knock-in, single point | 24 h; 100% = twice the neutral-well signal | reporter increase, % at 12.5 µM | 350,000 tested, 2% active; in the data active = activation above about 40%; inconclusive = no clear call, values can overlap the other calls;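 note: 0% = median of the plate's neutral control wells and 100% = double that signal; a rise in the Bmi1 reporter signal indicates esBAF inhibition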
C2C12 statin – suppressors of statin myotoxicity in C2C12 myotubes, primary screen, cell-based, single point, plate reader; rescue of ATP level, % at 7.49 µM; 330,000 tested, 0.78% active; C2C12 myotubes + simvastatin, ATP luminescence, 48 h; scaled: DMSO 0, geranylgeraniol control 100;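 active = mean ATP rescue above about 67%, or every replicate alone reaching that limit, limit read from the data, passing the limit was not always enough; inconclusive = no clear call, values can overlap the other calls; inactive = mean under the limit and some replicate under it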;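 note: myotubes were challenged with 10 µM simvastatin during compound exposure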
MITF act – activators of MITF-driven TRPM1 promoter reporter, primary screen, cell-based, SK-MEL-5, luciferase, single point | SK-MEL-5 TRPM1-promoter luciferase, 24 h; % of positive control, neutral wells = 0 | 300,000 tested, 0.75% active | activation, % at 12.5 µM;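 active = mean activation of at least 80% with every replicate also reaching 80%; inconclusive = mean reaches 80% but some replicate falls short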;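 note: 0% = neutral control wells and 100% = parthenolide positive control wells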
* marks the source's active call; other numbers are inactive results; ? = inconclusive; . = no result shown; ! = a repeat was not active. Shown are actives, neighbours in structure and some others; about 3.3% of the full set was active somewhere.

SMILES	FXN GAA850 act	Wnt act	esBAF inh	C2C12 statin	MITF act
COc1cccc(NC(=O)N2C[C@@H](O)COC[C@@H]3O[C@@H](CC(=O)NCCCN4CCOCC4)CC[C@H]32)c1	.	.	1.7	10.7	.
C=CCc1cccc(OC)c1OCCOCCNCCO	-1.3	-1.4	-6.0	82.8*	-13.6
COc1ccc(NC(=O)N(C)C[C@@H]2Oc3ccc(NS(=O)(=O)c4ccc(OC)cc4)cc3CC(=O)N([C@@H](C)CO)C[C@H]2C)cc1	.	.	5.2	-7.2	.
Cc1ccc(NC(=O)CSc2nccn2Cc2ccco2)c(C)c1	3.2	36.9*	-41.0	15.5	20.1
Cc1ccc(NNC(=O)c2cc(C(C)(C)C)nn2Cc2ccccc2)cc1	1.5	2.5	-12.2	27.7	-0.9
CCc1cc2c(=O)c(-c3nc(C)cs3)coc2cc1O	4.2	38.9*	47.8*	3.5	47.9
CCCNC(=O)[C@H]1[C@H](CO)[C@H]2Cn3c(ccc(C4=CCCC4)c3=O)[C@@H]1N2C(=O)CC	.	.	2.0	-16.3	.
Cc1ccc(C(=O)OCC(=O)c2c[nH]c3ccccc23)cc1	6.0	8.5	.	.	44.3
Nc1cccc(Oc2ccc3c(c2)C(=O)N(CC2CCCO2)C3=O)c1 (stereo not given)	3.2	15.2	49.7*	7.0	64.5
Cn1cc(C=O)c(-c2ccc3c(c2)OCCCO3)n1	-0.6	11.3	29.4	-2.9	48.8
O=C(Nc1cccc(F)c1)N[C@@H]1CC[C@H](CCNS(=O)(=O)c2cccc(Cl)c2)O[C@H]1CO	.	.	-0.7	-12.3	.
Cc1ccc(S(=O)(=O)N(C)C[C@H]2Oc3ccc(NC(=O)Nc4cccc5ccccc45)cc3C(=O)N([C@H](C)CO)C[C@@H]2C)cc1	.	.	-2.8	-19.7	.
Cc1[nH]nc2c1C1(C(=O)N(Cc3ccc(Cl)cc3)c3ccccc31)C(C#N)=C(N)O2 (stereo not given)	0.1	-10.4	7.2	104.9*	-9.7
CCc1nnc(NC(=O)CSc2ccc(-c3ccc(-n4cccn4)cc3)nn2)s1	6.8	28.4	.	.	81.7*
CC(C)NC(=O)N(C)C[C@@H]1Oc2ncc(-c3cccc(C#N)c3)cc2C(=O)N([C@H](C)CO)C[C@H]1C	.	.	0.3	-5.3	.
CN(C)S(=O)(=O)c1cccc(C(=O)N=C2N=C3C=CC(Cl)=CN3Cc3ccccc32)c1	5.3	63.5*	.	.	26.1
COc1ccc(C2=NN(C(=O)CN3CCOCC3)C(c3nc4ccccc4[nH]3)C2)cc1 (stereo not given)	6.1	?	59.5*	-2.1	35.2
CO[C@H]1CN(C)C(=O)c2ccc(NC(=O)C3CC3)cc2OC[C@H](C)N(CC2CCCC2)C[C@H]1C	.	.	8.4	-19.6	.
O=C(N/N=C/c1cc(Br)c(O)c(Br)c1O)c1ccc2c(c1)OCCO2	0.7	8.6	43.4*	-2.9	30.9
C[C@@H]1CN([C@H](C)CO)C(=O)c2cc(NC(=O)Nc3ccc(F)cc3)ccc2O[C@@H](C)CCCCO[C@H]1CN(C)S(=O)(=O)c1cccs1	-3.7	-8.0	14.9	141.4*!	.
CCN(CC)S(=O)(=O)c1cc(C(=O)Nc2ccc(Cl)cn2)ccc1C	3.2	.	27.1	-18.6	104.8*
O=C(Nc1ccc(N2CCCC2)cc1)c1cc(Cl)ccc1Cl	1.3	-4.7	1.4	-16.6	1.7
CCCC#Cc1ccc2c(c1)O[C@H](CN(C)C(=O)c1ccccc1)[C@@H](C)CN([C@@H](C)CO)S2(=O)=O	.	.	5.3	-50.6	.
COc1ccc(Cc2c(-c3ccccc3)nc3ccc(C)cn23)c(C)c1	.	7.4	.	.	.
C[C@@H]1CN([C@H](C)CO)C(=O)c2cc(NC(=O)Nc3ccccc3)ccc2O[C@@H](C)CCCCO[C@@H]1CN(C)Cc1ccc(Cl)c(Cl)c1	.	.	-3.1	117.4*	.
SMILES	FXN GAA850 act	Wnt act	esBAF inh	C2C12 statin	MITF act
C=CCn1cc(-c2ccccc2)cc(C#N)c1=O	0.8	.	-3.5	140.9*	19.2
O=C1/C(=C/c2ccc(O)cc2)COc2ccccc21	2.9	31.0*	22.0	-8.0	35.8
O=C(O)c1cnn(-c2nc(-c3cccc(F)c3)cs2)c1C(F)(F)F	0.7	-3.7	.	.	-6.5
O=C(Nc1cccc(F)c1)Nc1ccccn1	2.8	.	38.1	.	.
O=C(Nc1ccccc1Cl)c1ccc(-c2ccccn2)s1	1.9	30.0	82.2*	-15.9	?
Cc1noc(C)c1NC(=O)N(C)C[C@H]1Oc2ccc(NC(=O)Nc3ccc4c(c3)OCO4)cc2CC(=O)N([C@H](C)CO)C[C@H]1C	.	.	-5.9	11.1	.
S=C(Nc1ccc(Cl)cc1)NC1CCCCC1	0.4	8.5	32.7	-19.7	36.7
Cc1cc2c(c(=O)n1C)C(Cc1ccccc1)C(C#N)=C(N)O2 (stereo not given)	3.3	2.7	50.0*	15.4	.
O=C(CCc1ccccc1)c1ccc2c(c1)OCCCO2	2.5	.	76.0*	2.3	122.0*
O=C(NCCCn1ccnc1)c1sc2cccc(F)c2c1Cl	-0.9	.	4.8	-7.4	-8.1
Cc1c(/C=C/C(=O)c2cccs2)cnn1C	4.8	57.2*	33.0	-1.5	50.3
C[C@@H](NC(=O)C[C@H]1C[C@@H]2c3cc(NC(=O)C4CCOCC4)ccc3O[C@@H]2[C@@H](CO)O1)c1ccccc1	.	.	0.1	-2.6	.
O=C(Nc1nccs1)c1ccc2ccccc2c1	3.3	21.7	6.7	-4.7	47.3
CCCCCn1c(CCC(=O)Oc2ccccc2OC)nc2c1c(=O)[nH]c(=O)n2CCCC	0.8	.	-1.9	129.2*	-10.7
CC(C)NC(=O)Nc1cccc2c1O[C@H](CN(C)Cc1ccc(-c3ccccc3)cc1)[C@H](C)CN([C@@H](C)CO)C2=O	.	.	-1.0	2.8	.
O=C(N[C@H]1CC[C@H](CCNC(=O)C2CCCC2)O[C@@H]1CO)c1ccccn1	.	.	5.1	1.4	.
NS(=O)(=O)c1ccc(NCC2COc3ccccc3O2)c([N+](=O)[O-])c1 (stereo not given)	0.4	-0.1	.	.	8.0
COc1cccc(NC(=O)Nc2ccc3c(c2)nnn3C)c1	1.4	15.6	48.4*	.	107.3*
CCC(=O)N1CCN(c2ccc(NC(=O)c3ccco3)cc2)CC1	3.1	-0.5	17.8	94.8*	23.1
C=CCn1c(SCC(=O)Nc2ccc3c(c2)OCO3)nnc1-c1cc(Br)ccc1O	-1.7	46.6*	6.1	6.0	-10.7
CN(C)c1ccc(-c2cccc3nccn23)cc1	-1.4	0.2	5.1	-16.6	.
COc1ccc(S(=O)(=O)Nc2ccc3c(c2)C(=O)N([C@@H](C)CO)C[C@@H](C)[C@@H](CN(C)S(=O)(=O)c2cccs2)OCCCC[C@H](C)O3)cc1	.	.	4.6	90.5*	.
Cc1cc2oc(=O)cc(CN3CCC(C)CC3)c2cc1Cl	0.1	4.2	58.3*	26.1	23.9
COc1ccccc1C(=O)N(C)c1nnc(-c2ccccc2)s1	4.4	39.8*	49.2*	-2.2	63.4
C[C@H]1CN([C@@H](C)CO)C(=O)c2cc(C3=CCCC3)cnc2O[C@@H]1CN(C)Cc1ccc(C(=O)O)cc1	.	.	-0.5	28.6	.
